Source: PubChem BioAssay (Broad Institute)
Pf Dd2 inh – P. falciparum Dd2 growth inhibitors, primary screen, SYBR Green fluorescence, single dose replicates | 72 h; stronger effect = lower value | activity change, % at 10 µM | actives 2.3% (n = 94,000); in the data active = activity change below about -80%; inconclusive = no clear call, values can overlap the other calls
T cruzi growth-1 – T. cruzi intracellular proliferation inhibitors, primary screen, cell-based, beta-gal Tulahuen parasites, NIH3T3 host, luminescence; T. cruzi beta-gal in NIH3T3, GalScreen luminescence, 90 h; inhibition, % at 8.34 µM; actives 5.9% (n = 77,000); AID 624255, 2012;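 active = mean inhibition above about 93%, with at least 55% of replicates each passing it, limit read from the data, passing the limit was not always enough; inconclusive = only one of those two conditions holds; inactive = neither condition holds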
C diff growth – C. difficile growth inhibitors, primary screen, HTS | Clostridium difficile clinical isolate growth, OD600, 24 h; stronger effect = lower value | growth activity, negative = inhibition, % at 16 µg/mL (by protocol) | actives 0.25% (n = 86,000);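 active = mean growth activity at or below -80% and every replicate also at or below -80%; inconclusive = mean at or below -80% but some replicate above -80%; inactive = mean growth activity above -80%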;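 note: 0% = DMSO wells and -100% = levofloxacin 16 µg/mL wells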
T cruzi growth-2 – T. cruzi intracellular proliferation inhibitors, confirmation, cell-based, NIH3T3 host, beta-gal parasite, luminescence, cherry-pick; shares compounds with T cruzi growth-1; T. cruzi beta-gal in NIH3T3, GalScreen luminescence, 90 h; inhibition, % at 8.35 µM; actives 72% (n = 5,600);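 active = mean replicate inhibition above about 95% and at least 55% of replicates individually reaching it, limit read from the data; inconclusive = only one of the two criteria is met; inactive = neither criterion is met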
T cruzi growth-3 – inhibitors of intracellular T. cruzi replication, confirmation, NIH3T3 host cells, beta-gal parasites, cherry-pick, set 2; inhibition, % at 2.09 µM; shares compounds with T cruzi growth-1; T. cruzi beta-gal in NIH3T3, GalScreen luminescence, 90 h; actives 21% (n = 5,600); AID 651740, 2012;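 active = mean inhibition above about 95%, with at least 55% of replicates also reaching it, limit read from the data; inconclusive = meets just one of the two conditions; inactive = meets neither condition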;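 note: plate controls were neutral control median for no effect and positive control median for full effect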
NIH3T3 tox – cytotoxicity in mouse NIH/3T3 fibroblasts, confirmation, cytotoxicity control for T. cruzi proliferation inhibitor project, cell-based, cherry-pick, single point; shares compounds with T cruzi growth-1; actives 14% (n = 5,600); NIH/3T3 viability, CellTiter-Glo ATP luminescence, 90 h; cytotoxicity (signal decrease), % at 8.35 µM; AID 651742, 2012;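 active = mean signal decrease across replicates above about 35% based on untreated-well scatter, with enough replicates individually passing, limit read from the data; inconclusive = no rule stated though some were filed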;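 note: 0% = median of neutral control wells and 100% = median of positive control wells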
3T3 cytotox 2 – NIH/3T3 fibroblast cytotoxicity, confirmation, cytotoxicity control, cell-based, cherry-pick, single point, set 2; actives 56% (n = 5,600); NIH/3T3 viability, CellTiter-Glo ATP luminescence, 90 h; shares compounds with T cruzi growth-1; inhibition, % at 24.9 µM;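 active = mean loss of cell viability signal at or above a set limit, and enough replicates individually reaching it; inconclusive = meets only the mean limit or only the replicate share; inactive = meets neither condition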;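 note: 0% = median of neutral control wells and 100% = median of positive control wells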
* = called active by the depositor; ? = inconclusive; / = not tested or not shown; + = active, no number. In the library only some 6.7% were active in any assay of this set; here they are far more common.

SMILES	Pf Dd2 inh	T cruzi growth-1	C diff growth	T cruzi growth-2	T cruzi growth-3	NIH3T3 tox	3T3 cytotox 2
Cc1ccc(S(=O)(=O)Nc2ccc3c(c2)C(=O)N([C@@H](C)CO)C[C@H](C)[C@@H](CN(C)Cc2ccc(Cl)c(Cl)c2)O3)cc1	-10	92	32	/	/	/	/
N#C[C@@H]1[C@@H](c2ccc(C#CC3CC3)cc2)[C@H](CO)N1C(=O)c1cccc(F)c1	-55	97*	9	105*	110*	20	12
O=S(=O)(NC[C@@H]1N[C@@H](CO)[C@H]1c1ccccc1)c1ccccc1	-16	104*	-1	68	14	10	12
CC=Cc1ccc2n(c1=O)C[C@H]1[C@H](CO)[C@@H](C(=O)NCCc3ccccc3)[C@@H]2N1C (mixture of isomers)	9	-23	0	/	/	/	/
C[C@@H]1CN([C@H](C)CO)C(=O)c2cc(NS(=O)(=O)c3ccc(Cl)cc3)ccc2O[C@@H]1CN(C)Cc1ccc(C(=O)Nc2ccccc2N)cc1	-59	?	-2	76	55	-6	46*
C[C@H]1CN([C@@H](C)CO)C(=O)c2cccc(NS(=O)(=O)c3ccccc3)c2O[C@@H]1CN(C)Cc1ccc(C(=O)Nc2ccccc2N)cc1	-54	/	-2	/	/	/	/
CO[C@H]1CN(C)C(=O)c2cc(NC(=O)C3CCC3)ccc2OC[C@@H](C)N(Cc2cccnc2)C[C@@H]1C	12	103*	/	62	-6	8	6
COc1ccc(S(=O)(=O)N2CCCCN3[C@@H](CO)[C@H](c4ccc(C#CC5CC5)cc4)[C@@H]3C2)cc1	-3	109*	41	102*	66	45*	105*
COc1ccc(NC(=O)N(C)C[C@H]2Oc3ccc(NS(=O)(=O)c4cn(C)cn4)cc3C(=O)N([C@@H](C)CO)C[C@@H]2C)cc1	24	67	-1	/	/	/	/
COc1ccc(NC(=O)N2CCCCN3[C@H](CO)[C@H](c4ccc(-c5ccccc5C)cc4)[C@@H]3C2)cc1	-19	66	-5	/	/	/	/
CCNC(=O)C[C@@H]1CC[C@H]2[C@@H](COC[C@H](O)CN2C(=O)Nc2ccc(Cl)c(Cl)c2)O1	3	34	/	/	/	/	/
C/C=C/c1ccc([C@H]2[C@H]3CN(C(=O)Nc4ccc(OC)cc4)CCCCN3[C@H]2CO)cc1	-16	42	0	/	/	/	/
COCCNC(=O)[C@@H]1[C@@H](CO)[C@@H]2Cn3c(ccc(-c4ccc(F)cc4)c3=O)[C@H]1N2C(=O)NC(C)C	13	20	-2	/	/	/	/
O=C(Nc1ccc(F)cc1)N[C@@H]1CC[C@@H](CCn2cc(-c3ccccc3F)nn2)O[C@@H]1CO	/	/	-1	/	/	/	/
COc1ccc(S(=O)(=O)N(C)C[C@H]2Oc3ccc(NC(=O)Cc4cn(C)c5ccccc45)cc3C(=O)N([C@H](C)CO)C[C@H]2C)cc1	-34	88	0	/	/	/	/
CC(C)NC(=O)Nc1ccc2c(c1)C(=O)N([C@@H](C)CO)C[C@H](C)[C@H](CN(C)C(=O)Nc1ccccc1)O2	37	-8	3	/	/	/	/
C[C@H]1CN([C@@H](C)CO)C(=O)c2cc(NC(=O)CCC(F)(F)F)ccc2O[C@@H]1CN(C)Cc1ccc(Cl)c(Cl)c1	4	46	-3	/	/	/	/
COc1ccccc1-c1ccc([C@H]2[C@@H](C#N)N(C(=O)C3CC3)[C@H]2CO)cc1	1	99*	13	88	49	2	21
C[C@@H]1CCCCO[C@@H](CN(C)C)[C@H](C)CN([C@H](C)CO)C(=O)c2cc(NS(=O)(=O)c3cccs3)ccc2O1	61	56	-7	/	/	/	/
O=C(Nc1ccc(F)cc1)N1CCCCN2[C@@H](CO)[C@H](c3ccc(C#Cc4ccccn4)cc3)[C@@H]2C1	-70	123*	6	107*	75	-14	6
OC[C@@H]1[C@H](c2ccc(C#Cc3ccccc3)cc2)[C@H]2CN(Cc3cncnc3)CCCCN12	-50	119*	2	98*	102*	37*	102*
C[C@H](CO)N1C[C@H](C)[C@@H](CN(C)Cc2ccncc2)OCCCC[C@H](C)Oc2ccc(NC(=O)Nc3cccc4ccccc34)cc2C1=O	27	43	-4	/	/	/	/
C[C@@H]1CCCCO[C@H](CN(C)Cc2ccncc2)[C@H](C)CN([C@@H](C)CO)C(=O)c2cc(NS(C)(=O)=O)ccc2O1	31	104*	0	19	-11	-20	-2
O=C(C1CC1)N1[C@H](CO)[C@@H]2c3ccccc3N(S(=O)(=O)c3ccccc3)C[C@@H]21	-5	-30	2	/	/	/	/
O=C(C[C@H]1C=C[C@H](NS(=O)(=O)c2cccc(F)c2)[C@@H](CO)O1)NCc1ccc2c(c1)OCO2	0	/	2	/	/	/	/
SMILES	Pf Dd2 inh	T cruzi growth-1	C diff growth	T cruzi growth-2	T cruzi growth-3	NIH3T3 tox	3T3 cytotox 2
COc1ccc2c3c([nH]c2c1)[C@@H](CO)N(S(=O)(=O)c1ccccc1)CC31CCN(C)CC1	-17	/	4	/	/	/	/
CNC[C@@H]1OCCCC[C@@H](C)Oc2ccc(NS(=O)(=O)c3ccccc3)cc2C(=O)N([C@@H](C)CO)C[C@@H]1C	12	24	1	/	/	/	/
O=C(c1cccc(F)c1)N1CCCCN2[C@H](C1)[C@@H](c1ccc(-c3ccc(F)cc3)cc1)[C@@H]2CO	-2	93	45	/	/	/	/
CCCC#Cc1cnc2c(c1)C(=O)N([C@@H](C)CO)C[C@H](C)[C@@H](CN(C)C(=O)Nc1ccccc1F)O2	-43	-2	-13	/	/	/	/
C[C@H]1CN([C@@H](C)CO)C(=O)c2cc(NC(=O)Nc3cccc4ccccc34)ccc2O[C@H]1CN(C)Cc1ccc2c(c1)OCO2	32	100*	1	90	93	28	32*
CCCNC(=O)[C@H]1[C@H](CO)[C@H]2Cn3c(cccc3=O)[C@H]2N1CC1CCCCC1	6	10	-1	/	/	/	/
CCC(=O)NC[C@H]1N[C@H](CO)[C@@H]1c1ccc(-c2ccccc2F)cc1	-2	/	-6	/	/	/	/
CC(C)CC#Cc1cnc2c(c1)C(=O)N([C@@H](C)CO)C[C@@H](C)[C@H](CN(C)Cc1ccc3c(c1)OCO3)O2	-53	71	9	/	/	/	/
COc1ccccc1CNC(=O)C[C@H]1CC[C@@H]2[C@H](COC[C@@H](O)CN2Cc2cccc(-c3ccncc3)c2)O1	/	?	2	96*	93	29	59*
COc1ccccc1NC(=O)N1CCCCN2[C@H](CO)[C@@H](c3ccc(-c4cccc(C)c4)cc3)[C@@H]2C1	-71	95	40	/	/	/	/
